From PubChem
Vif-APOBEC3F blk – qHTS for Inhibitors of Vif-A3F Interactions: qHTS; Potency, µM (series often up to 46.1 µM); HeLa A3F-eYFP + Vif (tagged APOBEC3F with the HIV-1 protein that degrades it), YFP fluorescence increase; hit rate 0.2% among 390,000; AID 602313, 2012; also: nearly all actives have a fitted effect of over 65% in size
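HeLa cells stably expressing Vif plus C-terminally eYFP-tagged A3F were seeded, incubated overnight at 37 deg C, dosed with compound, incubated overnight again at 37 deg C. Yellow fluorescence (Ex 488/Em 500-530) reported blocked Vif-mediated A3F-eYFP degradation.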
Epigenetic reg – Quantitative High-Throughput Screen for Regulators of Epigenetic Control; murine LDR cells, GFP reporter derepression, 30 h; AID 1865, 2009; Potency, µM (top dose mostly 53.9 µM), hits mostly activators; hit rate 0.2% among 280,000; also: nearly all actives have a fitted effect of over 60% in size
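In this reporter-derepression format, murine cells bearing a silenced integrated CMV-GFP locus incubate with test compound (30 h, 37 C), then are washed and imaged; fluorescent objects of 20–120 um count as induced cells.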
Vif-APOBEC3G blk – qHTS for Inhibitors of Vif-A3G Interactions: qHTS; hit rate 0.076% among 410,000; DNA dC->dU-editing enzyme APOBEC-3G (Homo sapiens), Q9HC16; Potency, µM (series often up to 46.1 µM), most hits filed as inhibitors; HeLa A3G-eYFP + Vif (tagged APOBEC3G with the HIV-1 protein that degrades it), YFP fluorescence, overnight; also: nearly all actives have a fitted effect of over 60% in size
Target sequence (Q9HC16 whole entry, looked up): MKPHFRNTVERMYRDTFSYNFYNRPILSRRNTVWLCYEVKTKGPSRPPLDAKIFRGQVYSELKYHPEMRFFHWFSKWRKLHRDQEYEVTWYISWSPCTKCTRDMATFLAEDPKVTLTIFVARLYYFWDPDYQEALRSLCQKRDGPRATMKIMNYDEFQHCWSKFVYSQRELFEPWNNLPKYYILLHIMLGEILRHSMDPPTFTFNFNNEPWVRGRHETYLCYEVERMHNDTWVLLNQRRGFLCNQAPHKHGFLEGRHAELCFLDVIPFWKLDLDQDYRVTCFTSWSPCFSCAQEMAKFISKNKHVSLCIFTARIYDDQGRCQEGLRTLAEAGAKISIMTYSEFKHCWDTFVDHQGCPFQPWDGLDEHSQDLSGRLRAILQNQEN
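Read-out is eYFP fluorescence (Ex 488/Em 500-530) from Vif-expressing HeLa A3G-eYFP cells; more signal means A3G escaped Vif-mediated degradation. Cells plated overnight, compound pinned in, incubated overnight at 37 deg C.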
C127i cell count – Parental Cell Counter Screen Assay for Epigenetic Modulators: Hit Validation; shares compounds with Epigenetic reg; mouse c127i parental cells, fluorescent cell count, 30 h; Potency, µM, hits mostly activators; hit rate 20% among 60; AID 493065, 2011
HCC4017 viab – HCC4017 Cell Viability Secondary Assay for qHTS Assay for Epigenetic Modulators. HCC4017 NSCLC viability, CellTiter-Glo ATP luminescence, 72 h. shares compounds with Epigenetic reg. hit rate 30% among 45. Potency, µM (titrated, usually from 46.1 µM), usual class: cytotoxic
H358 tox – H358 Cell Viability Secondary Assay for qHTS Assay for Epigenetic Modulators: Round 2; shares compounds with Epigenetic reg; H358 NSCLC viability, ATP luminescence, 72 h; Potency, µM (top dose mostly 46.1 µM), actives largely listed as cytotoxic; hit rate 30% among 45; AID 493074, 2011
Of the large screens only hits and unclear results are named; the others gave an inactive call (follow-up assays come after a bar, where shown). Hits are enriched below; roughly 0.34% of the tested compounds scored in any of these assays. Calls follow the shape of the dose curve; as a rule, active = well fitted curve in the direction sought with a large enough effect; inconclusive = small, poorly fitted or top-dose-only effect, or another doubt; inactive = no such curve, though single readings can be large; an effect the other way counts as inactive or inconclusive.

COc1cccc(N2CCN(S(=O)(=O)c3cn(C)c(C)n3)CC2)c1	none
COCCNC(=S)N/N=C(\C)c1ccccc1O	Vif-APOBEC3F blk inconclusive, Epigenetic reg 4.47µM, Vif-APOBEC3G blk inconclusive | C127i cell count inactive | HCC4017 viab inconclusive | H358 tox inconclusive
CC(=O)[C@H](CC(C)C)NC(=O)[C@@H](CC(C)C)NC(=O)[C@H](CC(C)C)NC(=O)OCc1ccccc1	Epigenetic reg 5.01µM (no result: Vif-APOBEC3F blk, Vif-APOBEC3G blk) | C127i cell count inactive
Cc1nc2ccccc2nc1-c1csc(-c2ccccc2)n1	none (no result: Vif-APOBEC3F blk, Epigenetic reg)
CCOC(=O)c1cc2c(=O)n3ccccc3nc2n(Cc2ccco2)c1=NC(=O)c1ccc(Br)cc1	Vif-APOBEC3F blk inconclusive, Epigenetic reg inconclusive | C127i cell count 28.2µM
Cc1ccc(NC(=O)c2c(C)nc3sc(C(=O)NC4CCCC4)c(N)c3c2-c2ccco2)c(C)c1	Vif-APOBEC3F blk 2.82µM, Epigenetic reg inconclusive | C127i cell count inconclusive
O=S(=O)(c1ccc(-n2cnnn2)cc1)N1CCN(c2cccc(Cl)c2)CC1	none
CCc1ccc(N2CCn3c2nc2c3c(=O)n(Cc3cccc(C)c3)c(=O)n2C)cc1	none
CC(=O)NC(CC(C)C)C(=O)NC(Cc1ccccc1)C(N)=O (centres undefined)	none
COc1ccc(Nc2nc3c(S(=O)(=O)c4ccccc4)nnn3c3ccc(Cl)cc23)cc1OC	none
CCc1ccccc1N(c1nc(-c2ccc(OC)c(OC)c2)no1)c1nc(-c2ccc(OC)c(OC)c2)no1	none
COc1ccc(Nc2nc3c(S(=O)(=O)c4ccccc4)nnn3c3ccc(Cl)cc23)cc1	Vif-APOBEC3F blk inconclusive, Epigenetic reg inconclusive, Vif-APOBEC3G blk inconclusive | C127i cell count inactive
NC(=S)N/N=C/c1ncc(C(F)(F)F)cc1Cl	Epigenetic reg 3.98µM, Vif-APOBEC3G blk inconclusive | C127i cell count inactive | HCC4017 viab inconclusive | H358 tox inconclusive
COc1ccc(N2CC(NC(=O)c3ccc(S(=O)(=O)N4CCOCC4)cc3)CC2=O)cc1OC (centres undefined)	none
CC1=C/C(=N\NC(=S)Nc2cccnc2)CC(C)(C)C1	Vif-APOBEC3F blk inconclusive, Epigenetic reg 6.31µM | C127i cell count inactive | HCC4017 viab inconclusive | H358 tox inactive
CCCCC[C@H](O)/C=C/C=C/C=C/[C@H](O)C/C=C\CCCC(=O)O	none (no result: Vif-APOBEC3F blk, Vif-APOBEC3G blk)
CN(c1ccccc1)S(=O)(=O)c1nnc(NC(=O)c2ccccc2)s1	Epigenetic reg 7.08µM | C127i cell count inactive | HCC4017 viab inactive | H358 tox inactive
COc1cccc(NC(=O)c2sc3nc(C)c(C(=O)Nc4ccc(C)cc4C)c(-c4sccc4C)c3c2N)c1	none
COc1ccccc1OCC(=O)N/N=C/C=C/c1ccc([N+](=O)[O-])o1	Vif-APOBEC3F blk 10µM, Epigenetic reg 10µM, Vif-APOBEC3G blk inconclusive | C127i cell count inactive | HCC4017 viab inconclusive | H358 tox 14.1µM
COc1ccc(C(=O)/C=C/Sc2nc3ccccc3o2)cc1	Epigenetic reg inconclusive, Vif-APOBEC3G blk inconclusive | C127i cell count inactive | HCC4017 viab 7.91µM | H358 tox 7.91µM
CCOc1ccccc1NC(=O)CC1Nc2cc(C)c(C)cc2NC1=O (centres undefined)	none
Cc1ccccc1OCC(=O)N/N=C/c1ccc([N+](=O)[O-])o1	none
Cc1cc(NC(=O)C2CCCN(S(=O)(=O)c3cccc4nonc34)C2)ccc1Br (centres undefined)	Vif-APOBEC3F blk inconclusive, Epigenetic reg inconclusive | C127i cell count 31.6µM
CCOC(=O)c1c(S(=O)(=O)NCC(=O)N2CCN(c3cccc(Cl)c3)CC2)c(C)n(C)c1C	none
CCN(c1ccccc1)S(=O)(=O)c1nnc(NC(=O)c2ccccc2)s1	none
CCOC(=O)c1cc2c(=O)n3ccccc3nc2n(Cc2ccco2)c1=NC(=O)c1cccc(Br)c1	Vif-APOBEC3F blk inconclusive
Cc1c(Cl)cccc1-n1nnc(-c2nc(-c3ccc4c(c3)OCO4)no2)c1C	none (no result: Vif-APOBEC3F blk, Vif-APOBEC3G blk)
COc1ccc(Cl)cc1NC(=O)c1c(C(=O)Nc2cccc(C)c2C)sc2nc(C)cc(=O)n12	none
COc1ccc(Cl)cc1NC(=O)CSc1nc2c(oc3ccccc32)c(=O)n1Cc1ccco1	none
N=c1n(CC(=O)O)c2ccccc2n1Cc1ccccc1Cl	none
O=C(NN1C(=O)c2ccccc2NC1c1ccc([N+](=O)[O-])o1)c1ccccc1 (centres undefined)	none
CC1(C)C2CC=C(/C=N/NC(=S)Nc3cccnc3)C1C2 (centres undefined)	none
Cc1cccc(O)c1	none (no result: Vif-APOBEC3F blk, Vif-APOBEC3G blk)
CCOC(=O)CCN1C(=O)[C@H]2[C@H]3[C@H](O)[C@H](O)C/C(=N/OCc4ccccc4)[C@H]3CC[C@@H]2C1=O	none (no result: Vif-APOBEC3F blk, Vif-APOBEC3G blk)
NC(=S)N/N=C/c1ccc(C(F)(F)F)cc1	none
COc1ccc(C(=O)N/C(N)=N/c2nc3ccccc3o2)cc1	none (no result: Vif-APOBEC3F blk)
COC(=O)Cn1c2ccccc2c2nc3ccccc3nc21	Vif-APOBEC3F blk inconclusive (no result: Epigenetic reg)
COc1ccc(Nc2cc(C(=O)NCCCN3CCN(c4ccc(OC)cc4)CC3)c3ccccc3n2)cc1	none
COc1ccc(NC(=O)CSc2nc3c(oc4ccccc43)c(=O)n2Cc2ccco2)cc1Cl	Vif-APOBEC3F blk 8.91µM, Epigenetic reg 3.55µM, Vif-APOBEC3G blk inconclusive | C127i cell count inactive | HCC4017 viab 11.2µM | H358 tox 15.8µM
CCOc1ccccc1CNC(=O)CCn1cccn1	none
N=c1n(CC(=O)c2ccc([N+](=O)[O-])cc2)c2ccccc2n1Cc1ccccc1Cl	Vif-APOBEC3F blk inconclusive, Epigenetic reg inconclusive | C127i cell count inactive | HCC4017 viab 12.5µM | H358 tox inconclusive
COC(=O)c1sc2cccc(F)c2c1S(=O)(=O)Nc1ccc(C)cc1Cl	none
O=C(NN1C(=O)c2ccccc2NC1c1ccc([N+](=O)[O-])o1)c1ccc([N+](=O)[O-])cc1 (centres undefined)	Epigenetic reg 10µM, Vif-APOBEC3G blk inconclusive | C127i cell count inactive | HCC4017 viab inconclusive | H358 tox inconclusive
CCOC(=O)c1c(NC(=O)CC2Nc3cc(C)c(C)cc3NC2=O)sc(C)c1C (centres undefined)	Vif-APOBEC3F blk inconclusive, Epigenetic reg 8.91µM | C127i cell count inconclusive
COCCNC(=S)N/N=C(\C)c1ccccc1OC	Epigenetic reg inconclusive
Cc1cc(Br)ccc1NC(=O)C1CCCN(S(=O)(=O)c2cccc3nonc23)C1 (centres undefined)	Vif-APOBEC3F blk inconclusive, Epigenetic reg inconclusive
CCCCOC(=O)Cn1c2ccc(OC)cc2c2nc3ccccc3nc21	Vif-APOBEC3F blk inconclusive, Epigenetic reg inconclusive, Vif-APOBEC3G blk inconclusive | C127i cell count inconclusive | HCC4017 viab inconclusive | H358 tox inconclusive
Cc1ccc(C(C)C)n1C(=O)OC(C)(C)C	none (no result: Vif-APOBEC3F blk, Vif-APOBEC3G blk)
CC(I)CCC(C)[n+]1cccc(I)c1 (centres undefined)	none (no result: Vif-APOBEC3F blk, Epigenetic reg)
O=S1(=O)C2CC3CCC2(CN1Cc1cccc(F)c1)O3 (centres undefined)	none (no result: Vif-APOBEC3F blk, Epigenetic reg)
